# Assay outcomes: PubChem BioAssay, National Center for Advancing Translational Sciences (NCATS)
# Shown is part of a subset that was picked to be rich in hits.
# Pf Dd2 growth – qHTS Primary assay for Inhibitors of Plasmodium falciparum Dd2 growth in vitro | AID 1347417, 2020 | P. falciparum Dd2 growth, SYBR Green, 72 h | actives 4.3% (n = 120,000) | Potency, µM (doses to about 28.9 µM), without a hit: at the top dose activity, negative = inhibition, most hits filed as inhibitors; active = well fitted inhibition curve with a large enough effect;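 also: plate controls were DMSO vehicle for no effect and reference drug for full effect; nearly all actives have a fitted effect of over 65% in size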
#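 Infected erythrocytes (Dd2, 0.3% parasitemia, 2.5% hematocrit final) are added to compound in RPMI-1640/Albumax II medium, grown 72 h at 37C in low oxygen, then lysed with saponin/Triton-X containing SYBR Green and read by fluorescence.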
# An asterisk follows results filed as active; i = inactive; [ ] = another dose, or the depositor's remark. Potency is read from the fitted curve at half-maximal effect.
SMILES,Pf Dd2 growth
COc1ccccc1C(=O)NC[C@H]1Cn2c(-c3ccc4c(c3)OCCO4)cnc2CO1,-1%[44.1 µM]
CN1CCN([C@H]2CCN(C(=O)c3ncc(F)cc3F)C[C@H]2CCCO)CC1,-21%
O=c1n(CC2CC2)nc2n1CCN(Cc1ccc3[nH]ccc3c1)CC2,26%
Cc1cccc(N2CCN(C(=O)CN3CC4(CCCCC4)CC3=O)CC2)n1,-3%
Cc1ccccc1CN1CCCC(CCNS(=O)(=O)C2CC2)C1 (configuration not stated),10µM*
O=C1CCN(S(=O)(=O)c2ccccc2)CCCN(Cc2cccc3[nH]ccc23)CCN1,7.9µM*
COCCn1c(C)cnc1C1CCN(C(=O)c2ccc(OC)nc2)C1 (configuration not stated),12%
COc1ccc(Br)cc1CNC(=O)CSc1n[nH]c(-c2ccccc2)n1,3%
COc1ccc(/C=C/C(=O)Nc2cc(-c3nc4ccccc4o3)ccc2OC)cc1,i
CCCn1c(C)cnc1CC1CCN(S(=O)(=O)c2ccc3c(c2)CCC3)C1 (configuration not stated),1µM*
COC(=O)c1c(NC(=O)c2c(OC)cccc2OC)sc2c1CCCC2,18%
CCc1cccc(NC(=O)Nc2ccc3c(c2)N(C)C(=O)c2ccccc2S3)c1,i
Cc1cccc(CN2CCN(C)C3(CCC(=O)N(CC(=O)O)CC3)C2)n1 (configuration not stated),4%
CN1CC(=O)N(c2ccc(Cl)cc2)Cc2c(NCc3cccs3)ncnc21,i
Cc1cccc(-n2c(=O)c3c(cc(C)n3C)n(CC(=O)Nc3c(C)cccc3C)c2=O)c1,59%
CCC(=O)N1CCc2cc(Br)cc(S(=O)(=O)N3CCN(c4cc(C)ccc4C)CC3)c21,5%
O=C(c1nnn2c1COC(c1ccccc1)C2)N1CCN(C(=O)C2(c3ccccc3)CC2)CC1 (configuration not stated),-13%
CN1CCc2c([nH]c3ccccc23)C12CCN(C(=O)Cc1cccnc1)CC2,-27%
CC(C)S(=O)(=O)CCNc1nccc(-c2cccnc2)n1,-7%
CC(C)[S+](=O)([O-])N1CC2(CN(Cc3ccc(Cl)cc3)C(=O)O2)C1,3%[44.1 µM]
O=C(Cn1cccc1-c1nc(-c2ccccc2)no1)Nc1cc(F)cc(F)c1,10%
O=C1NCC2(CCN([S+](=O)([O-])c3cccs3)CC2)Oc2ccccc21,-17%
Cn1cccc1C(=O)N1CCN(C(=O)c2nnn3c2COC(c2ccc(Cl)cc2)C3)CC1 (configuration not stated),-7%
O=C(NC1CCN(c2cc(-c3cccs3)[nH]n2)C1)c1ccncc1 (configuration not stated),i
O=C(NCCc1cnc[nH]1)c1ccc2nc(-c3ccc(F)cc3)cn2c1,10µM*
SMILES,Pf Dd2 growth
CC(C)(C)OC(=O)N1CCC(c2c(C(=O)NCCc3ccccc3)cnn2-c2ccc(F)cc2)CC1,11µM*
COc1ccc(C(=O)N[C@@H]2CCC[C@@H]2C(=O)NCCCN2CCOCC2)cn1,-15%
CC(C)c1noc(-c2cn(C3CCN(C(=O)c4ccc(C(C)(C)C)cc4)C3)nn2)n1 (configuration not stated),237%
CC(C)NC(=O)NCC1CCCN(Cc2ccc3c(c2)OCCO3)C1 (configuration not stated),-10%
Cc1cccc(C(=O)N2CCCCCNC(=O)[C@@H]3CCCC[C@@H]32)c1,3%
COCCOc1cc(C)c2c(c1C)C[C@H](C(C)C(=O)NC(C)(C)C)CC2 (some centres not stated),-5%[44.1 µM]
Cc1ccc(NC(=O)Nc2ccccc2)c(=O)n1CC(=O)N1CCN(c2ccccc2)CC1,i
Cc1cc(Cn2cc3c4c(cccc42)[C@H](CC(C)C)N[C@H](C(=O)NCc2ccccn2)C3)no1,13µM*
C=CCNc1ccccc1C(=O)NC(C(=O)O)c1c(C)n[nH]c1C (configuration not stated),13%
COC1CCCN(c2ccc(C(=O)N3CCC(N4CCOCC4)CC3)cn2)C1 (configuration not stated),2%
O=C(Nc1ccc(Cl)cc1F)c1cc(S(=O)(=O)NC2CCCCCC2)ccc1F,i
C[C@@H]1CN(C(=O)c2cccc(N3CCCC3=O)c2)C[C@@]1(O)C1CCC1,i
COCC1CN(C(=O)NCCc2ccccc2)CC12CCNCC2 (configuration not stated),7%
Cc1ccc(-n2cc(CN3CCN(C)C(CCO)C3)cn2)cc1 (configuration not stated),-22%
CC(C)c1noc(C2CCCN(S(=O)(=O)c3ccccc3)CCC(=O)NCC2)n1 (configuration not stated),14%
CCOC(=O)c1[nH]c2c(c1Cc1ccccc1)C(=O)CC(c1ccc(OC)cc1)C2 (configuration not stated),11µM*
CCS(=O)(=O)c1ncc(N(Cc2ccco2)Cc2ccccc2F)c(C(=O)Nc2cccc(Cl)c2)n1,4µM*
O=C(CCc1ccccc1)N1CCC[C@H]1c1nc(-c2ccccc2)no1,16%
COc1ccccc1C1C=C(c2ccc(Cl)cc2)Nc2nc(-c3ccc(Cl)cc3)nn21 (configuration not stated),2.8µM*
COCCn1c(C(=O)OC)c(NC(=O)Cc2ccccc2)c2cc(NC3CCCCC3)cnc21,-13%
CC(C)CNC(=O)N1C[C@@H](Oc2cccnc2)C[C@@H]1C(=O)N1CCOCC1,18%
CCOc1ccccc1NC(=O)c1c(NC(=O)COc2ccc(Cl)cc2)sc2c1CCCCC2,i
CCc1ccc(C(=O)N2CCN(C(=O)c3nnn4c3COC(c3ccc(Cl)cc3)C4)CC2)cc1 (configuration not stated),i
COc1ccccc1CCN1CCCC(CN(C)C(=O)C(=O)c2cccn2C)C1 (configuration not stated),14µM*
Cc1ccc(-c2cc3c(=O)n(CCNC(=O)c4cccc(N(C)C)c4)ccn3n2)cc1C,-15%
